The campaign covered roughly 5,500 compounds. About 2,000 (36%) were called active. Inconclusive results (about 18%) are left out. Rule as the data show it: active = normalized growth mostly below about 0.91 (no sharp cut-off); inconclusive = no clear call, values can overlap the other calls; inactive = mostly above about 0.92. The list shows a part of the results.
Test: chemical genetic growth profiling, strain panel (AID 1159580);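 also: tested at 20 µM; growth read once vehicle control cultures reached saturation at 30 °C; 1 = growth at the plate median or of vehicle wells; lower values mean less growth of the strain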
Settings: growth OD

Measured: normalized growth

NC(=O)c1ncn([C@@H]2O[C@H](CO)[C@@H](O)[C@H]2O)c1O
inactive: S. cerevisiae deletion strains, locus YAL013W, strain DEP1, stronger effect = lower value 1 | S. cerevisiae deletion strains, locus YBR021W, strain FUR4, stronger effect = lower value 1.02 | S. cerevisiae deletion strains, locus YBR229C, strain ROT2, stronger effect = lower value 1.01 | S. cerevisiae deletion strains, locus YCL029C, strain bik1, stronger effect = lower value 1.01 | S. cerevisiae deletion strains, locus YDL035C, strain GPR1, stronger effect = lower value 1.02 | S. cerevisiae deletion strains, locus YDL074C, strain BRE1, stronger effect = lower value 0.978 | S. cerevisiae deletion strains, locus YDL101C, strain DUN1, stronger effect = lower value 1 | S. cerevisiae deletion strains, locus YDL134C, strain PPH21, stronger effect = lower value 1 | S. cerevisiae deletion strains, locus YDL185W, strain tfp1, stronger effect = lower value 1.01 | S. cerevisiae deletion strains, locus YDL192W, strain arf1, stronger effect = lower value 1.01 | S. cerevisiae deletion strains, locus YDR101C, strain arx1, stronger effect = lower value 1.01 | S. cerevisiae deletion strains, locus YDR150W, strain NUM1, stronger effect = lower value 0.997 | S. cerevisiae deletion strains, locus YDR162C, strain NBP2, stronger effect = lower value 0.983 | S. cerevisiae deletion strains, locus YDR318W, strain mcm21, stronger effect = lower value 1.03 | S. cerevisiae deletion strains, locus YDR388W, stronger effect = lower value 1 | S. cerevisiae deletion strains, locus YDR502C, strain sam2, stronger effect = lower value 0.999 | S. cerevisiae deletion strains, locus YEL061C, strain CIN8, stronger effect = lower value 1 | S. cerevisiae deletion strains, locus YER110C, stronger effect = lower value 1.01 | S. cerevisiae deletion strains, locus YER155C, strain BEM2, stronger effect = lower value 1 | S. cerevisiae deletion strains, locus YER167W, strain BCK2, stronger effect = lower value 1.03 | S. cerevisiae deletion strains, locus YGL078C, strain dbp3, stronger effect = lower value 0.984 | S. cerevisiae deletion strains, locus YGL086W, strain mad1, stronger effect = lower value 1.02 | S. cerevisiae deletion strains, locus YGL248W, strain PDE1, stronger effect = lower value 1.01 | S. cerevisiae deletion strains, locus YGR078C, strain PAC10, stronger effect = lower value 1 | S. cerevisiae deletion strains, locus YGR135W, strain pre9, stronger effect = lower value 0.988 | S. cerevisiae deletion strains, locus YGR229C, strain SMI1, stronger effect = lower value 0.981 | S. cerevisiae deletion strains, locus YGR252W, strain gcn5, stronger effect = lower value 1.01 | S. cerevisiae deletion strains, locus YHR030C, strain SLT2, stronger effect = lower value 1.01 | S. cerevisiae deletion strains, locus YHR079C, strain IRE1 (second series), stronger effect = lower value 1.02 | S. cerevisiae deletion strains, locus YHR094C, strain hxt1, stronger effect = lower value 1.01 | S. cerevisiae deletion strains, locus YHR129C, strain ARP1, stronger effect = lower value 1.01 | S. cerevisiae deletion strains, locus YHR200W, strain rpn10, stronger effect = lower value 1.01 | S. cerevisiae deletion strains, locus YIL066C, strain RNR3, stronger effect = lower value 1.01 | S. cerevisiae deletion strains, locus YIL073C, strain SPO22, stronger effect = lower value 1.07 | S. cerevisiae deletion strains, locus YIL125W, strain kgd1, stronger effect = lower value 1 | S. cerevisiae deletion strains, locus YIR030C, strain dcg1, stronger effect = lower value 1.02 | S. cerevisiae deletion strains, locus YJL095W, strain BCK1, stronger effect = lower value 0.994 | S. cerevisiae deletion strains, locus YJL134W, strain LCB3, stronger effect = lower value 1.01 | S. cerevisiae deletion strains, locus YJL168C, strain set2, stronger effect = lower value 1.01 | S. cerevisiae deletion strains, locus YJL187C, strain SWE1 (second series), stronger effect = lower value 0.998 | S. cerevisiae deletion strains, locus YJR043C, strain POL32, stronger effect = lower value 1.04 | S. cerevisiae deletion strains, locus YJR075W, strain HOC1, stronger effect = lower value 0.974 | S. cerevisiae deletion strains, locus YKL009W, strain mrt4, stronger effect = lower value 0.996 | S. cerevisiae deletion strains, locus YKL068W, stronger effect = lower value 0.995 | S. cerevisiae deletion strains, locus YKL085W, strain MDH1 (second series), stronger effect = lower value 1 | S. cerevisiae deletion strains, locus YKL085W, strain MDH1, stronger effect = lower value 1 | S. cerevisiae deletion strains, locus YKL190W, strain CNB1, stronger effect = lower value 1.01 | S. cerevisiae deletion strains, locus YKR001C, strain vps1, stronger effect = lower value 1.02 | S. cerevisiae deletion strains, locus YLR039C, strain RIC1, stronger effect = lower value 1.04 | S. cerevisiae deletion strains, locus YLR058C, strain SHM2, stronger effect = lower value 1.01 | S. cerevisiae deletion strains, locus YLR102C, strain apc9, stronger effect = lower value 1.02 | S. cerevisiae deletion strains, locus YLR262C, strain YPT6, stronger effect = lower value 0.988 | S. cerevisiae deletion strains, locus YLR268W, strain sec22, stronger effect = lower value 0.988 | S. cerevisiae deletion strains, locus YLR330W, strain CHS5, stronger effect = lower value 1 | S. cerevisiae deletion strains, locus YLR342W, strain FKS1 (second series), stronger effect = lower value 1.07 | S. cerevisiae deletion strains, locus YLR371W, strain rom2, stronger effect = lower value 1.02 | S. cerevisiae deletion strains, locus YLR418C, strain cdc73, stronger effect = lower value 0.979 | S. cerevisiae deletion strains, locus YML016C, strain PPZ1, stronger effect = lower value 1 | S. cerevisiae deletion strains, locus YML032C, strain rad52, stronger effect = lower value 1.03 | S. cerevisiae deletion strains, locus YML124C, strain tub3, stronger effect = lower value 1.01 | S. cerevisiae deletion strains, locus YMR078C, strain ctf18, stronger effect = lower value 1.02 | S. cerevisiae deletion strains, locus YMR223W, strain ubp8, stronger effect = lower value 1.03 | S. cerevisiae deletion strains, locus YMR263W, strain SAP30, stronger effect = lower value 0.991 | S. cerevisiae deletion strains, locus YMR307W, strain GAS1, stronger effect = lower value 1.05 | S. cerevisiae deletion strains, locus YNL067W, strain RPL9B, stronger effect = lower value 0.988 | S. cerevisiae deletion strains, locus YNL128W, strain TEP1, stronger effect = lower value 0.977 | S. cerevisiae deletion strains, locus YNL153C, strain GIM3, stronger effect = lower value 0.995 | S. cerevisiae deletion strains, locus YNL233W, strain BNI4, stronger effect = lower value 0.99 | S. cerevisiae deletion strains, locus YNL250W, strain rad50, stronger effect = lower value 1.01 | S. cerevisiae deletion strains, locus YNL271C, strain bni1, stronger effect = lower value 1.01 | S. cerevisiae deletion strains, locus YNL298W, strain CLA4, stronger effect = lower value 1.02 | S. cerevisiae deletion strains, locus YNL307C, strain MCK1, stronger effect = lower value 1.05 | S. cerevisiae deletion strains, locus YNL322C, strain KRE1, stronger effect = lower value 1.01 | S. cerevisiae deletion strains, locus YNR052C, strain pop2, stronger effect = lower value 1.02 | S. cerevisiae deletion strains, locus YOL006C, strain TOP1, stronger effect = lower value 1.06 | S. cerevisiae deletion strains, locus YOL012C, strain htz1 0.852 | S. cerevisiae deletion strains, locus YOL147C, strain pex11, stronger effect = lower value 0.999 | S. cerevisiae deletion strains, locus YOR061W, strain CKA2, stronger effect = lower value 1 | S. cerevisiae deletion strains, locus YOR069W, strain VPS5, stronger effect = lower value 1.01 | S. cerevisiae deletion strains, locus YOR136W, strain idh2, stronger effect = lower value 1.02 | S. cerevisiae deletion strains, locus YOR144C, strain elg1, stronger effect = lower value 1 | S. cerevisiae deletion strains, locus YOR184W, strain ser1, stronger effect = lower value 1.06 | S. cerevisiae deletion strains, locus YOR316C, strain cot1, stronger effect = lower value 1.01 | S. cerevisiae deletion strains, locus YPL055C, strain LGE1, stronger effect = lower value 0.946 | S. cerevisiae deletion strains, locus YPL241C, strain CIN2, stronger effect = lower value 1 | S. cerevisiae deletion strains, locus YPR119W, strain clb2, stronger effect = lower value 1.01 | S. cerevisiae deletion strains, locus YPR141C, strain kar3, stronger effect = lower value 1.01 | S. cerevisiae deletion strains, locus YPR163C, strain tif3, stronger effect = lower value 1.01 | S. cerevisiae deletion strains, locus YPR167C, strain met16, stronger effect = lower value 1.01 | S. cerevisiae deletion strains, strain wtn01, stronger effect = lower value 0.997 | S. cerevisiae strains, strain wild type, stronger effect = lower value 1.02
